About 1,400 (4.5%) of roughly 31,000 sequences were called active.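 How the source made its calls: active means median seed-adjusted z-score above 1 or below -1; inactive means the rest.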 Only a selection was taken, and actives are over-represented in it overall.

The assay in a line: Novel Modifiers of Survival Motor Neuron (SMN) Protein: Gene Identification via Genome-wide siRNA Screen.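 Further: luminescence tracks full-length SMN protein made from the SMN2 reporter.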 To be noted: HEK293T SMN2-luciferase reporter, siRNA knockdown, 72 h; actives lie on both sides. Summed up:
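HEK293T cells stably carrying an SMN2 promoter/splicing cassette–luciferase reporter were reverse-transfected with 1 pmol siRNA per well (druggable-genome library, 3 siRNAs per gene) and grown 72 h at 37 °C. Luminescence, normalized to negative-control siRNA and log10-transformed, was scored as MAD.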
A general note: A reporter such as luciferase makes a cellular process visible.
For the sequence GAGGCUCGGUAAUCAAUGATT against DERL1, the median seed-adjusted z-score was 0.22 (inactive).

As for CGGCUGAUGUUCUCGAAUUTT against BRD3, the median seed-adjusted z-score is 0.633 (inactive).

For CGUCCAUACUUACCUAAUUTT against UGT2A1, the median seed-adjusted z-score was 0.213 (inactive). Then GUGGUGCAGUUUUUCGUAATT against THOC2, with -1.22 (active). In the case of GGAUCAGCCGAGGAUGAAATT against PPP1R15A it was 0.539 (inactive). In the case of CGACGGCACCUGCAAUUUUTT against IMPA2 it was 0.0513 (inactive); in that of CUCUGGUAGAAUCCAAUUATT against GIN1, -0.0585 (inactive).

Regarding GCUCUCAUAUCAUUCCAUUTT against PPIL5, the median seed-adjusted z-score was 0 (inactive). Then CCUUCGACCUCAAGAGACATT against OVOL1, with -0.0414 (inactive); and GGGACGAGAUGGUAAAGAATT against ATP2B2, with 1.37 (active); and GAUAAAAACAGUCCUUUCUTT against FXYD3, with 0.254 (inactive). Then CAGACUUAUUGUAACAAGATT against ENPP3, with 0.66 (inactive); and CCUGGACGAGUUUAUAAUATT against AP1S3, with 0.153 (inactive); and CCACCGAGCUAACAUCUGATT against MFAP3L, with 1.03 (active). Then AGAACUUUGUGCACCGUGATT against ZAP70, with -0.674 (inactive); and GAUCAAACCUUGUAUCUCUTT against ARG2, with -0.796 (inactive). Consider CCACGUCUCUGGAGAGUUUTT against ALAD, for which the median seed-adjusted z-score was 0.0952 (inactive). Then UCUUCGAGCAAGAAACUAATT against CD9, with -1.02 (active); and GAUCCUAUCUUACUAACCATT against IL7R, with 0 (inactive); and GGAGGAUCUUGUACCCAGATT against PNKP, with -0.0563 (inactive). In the case of GGACUAAGUGAAGAGCUUATT against NFYB, the median seed-adjusted z-score was -0.29 (inactive). Then GAAAGAUCCCUAUGGAAAATT against CAMK2G, with -0.107 (inactive); and CUCUCGUACUUUGAACCUATT against PANK3, with -0.185 (inactive); and CUUCCUAGGUUACAAGUAATT against FAM84B, with -0.431 (inactive). For the sequence AAGGAGCAGUGGAUACUGATT against MST1, the median seed-adjusted z-score was -1.47 (active). Then CGCAAGGACAGAAAACCAATT against ASMT, with -0.322 (inactive). Then GAUUAGAUCUAAACAAUCUTT against TTRAP, with -0.33 (inactive); and CAUCAAAUAUGACAACUUUTT against GALNTL4, with 0 (inactive); and GCAUGGGAAUCAUUGUGCUTT against PPIL1, with 0.166 (inactive). Then GAGUCAUAGUUGCAGCUGATT against PSMB5, with -1.37 (active); and UCUCUACAACAAAAUUUAATT against POLR2L, with -1.19 (active).

Turning to GCAGGUCAGUUAUCAGACUTT against SLC17A1, the median seed-adjusted z-score was -0.271 (inactive). Then CCCUCUCACUUGAAGAUCATT against HYAL1, with -0.163 (inactive); and GGCAGAUCCUGACCUUUGATT against PRMT7, with 0.204 (inactive). For GCUCAGUAUUUAAACAUCATT against COL9A2, the median seed-adjusted z-score was 0.0208 (inactive). Then AGUGCGCCCAGAAUCUAAATT against ZNF689, with 0.448 (inactive); and UGAACUACGUGACCGCGAATT against ELAVL1, with 0.316 (inactive). In the case of UCACUAUCAGUACCCAUUATT against CHRNB1 it was 0.16 (inactive); in that of CAAUGAUCCCGGGCAUUUATT against RPP21, -1.09 (active). As for UUACAUUGAUUACACUGGATT against RBM24, the median seed-adjusted z-score was 0.0471 (inactive). In the case of AGGUGUUCAUCGGCGUAAATT against GRHL3 it was -0.0434 (inactive). Then UGCUCUACUUCUUAAGUGATT against STARD8, with -0.135 (inactive); and CGGCGUCUCUACUACGUCUTT against CLEC11A, with -1.1 (active); and CCACUUCUCCACACCUUGATT against NR4A1, with -0.207 (inactive). For the sequence GAUCUGGUCGAGUUUAAAATT against NAT2, the median seed-adjusted z-score is -0.0495 (inactive). As for AGACAAUGAUCAUAGACAATT against IDH3B, the median seed-adjusted z-score was -0.642 (inactive). In the case of GGAACAAGUAUUUAGGAAATT against CAPSL it was -0.168 (inactive); in that of GCAACUACUUCCGAUCUAATT against KIF17, -0.151 (inactive). In the case of CCAACAUACUAGUCAAUAATT against EFTUD1 it was -1.39 (active); in that of GACCUGCCGUGAUAUCGUUTT against PSMA3, -0.81 (inactive). For the sequence CAGGCAAAGUUCGACAGUATT against HEPH, the median seed-adjusted z-score is -0.293 (inactive). In the case of GCUGUUGACUCACAAUGAUTT against GCLM it was 0.0509 (inactive); in that of GCUAUUUGGUUAUCCUUAUTT against ATP6V0A1, 0.103 (inactive). With GGACAUCUGGGUGAAGUUUTT against SNRPF, the median seed-adjusted z-score was -2.66 (active). Then CCCUAAAUGUAUCUCGGAATT against GRIN3A, with 0.241 (inactive); and GGAACUACCAGAUCGGGAATT against MYO9B, with -0.0287 (inactive). Then GACCCAGCCGAAUACAACATT against NDUFB4, with -0.697 (inactive); and CGCUAUGAUCUGUACCACATT against TMEM147, with 0.233 (inactive). Then GCCUCUACAUCUAGUGAUATT against JMJD1C, with 0.0338 (inactive); and GAAACAUCUGGUGCUAUUATT against KREMEN2, with -0.0883 (inactive); and GUCAGAUACAUGAACCAGATT against JMJD1A, with 0.466 (inactive). On to GGACUCUUCUUUAGCUUUATT against TSPAN31, for which the median seed-adjusted z-score was -1.13 (active).

On to GGGACUAACAUGUACAACATT against PCDH24, for which the median seed-adjusted z-score was 0.345 (inactive). Then CAUCCCUUGUAAUUCACAATT against ZNF702, with 0.204 (inactive); and CGAACUUCCUCAUCGGCAATT against PRLHR, with 0 (inactive); and GGAAUUUAAGUGAUAGUGATT against CPEB2, with -0.00928 (inactive).

On to CGAUGGAGAUCAACGUGAATT against UBE2E2, for which the median seed-adjusted z-score was -1.77 (active). Then GAACUGCACCAAAGAAACATT against AKTIP, with -0.194 (inactive); and CGGCCGAAGUAGUAAAAGATT against ADA, with -0.242 (inactive); and CAGUGAAGCUAUCAAGUUATT against PSMA8, with 0.407 (inactive). In the case of UGCUCGUGCUCGUUCCAAATT against ING4 it was -0.152 (inactive). On to GAAUGAAAUCAGAGUAUAATT against RNF125, for which the median seed-adjusted z-score is 0.204 (inactive). In the case of ACUUUGCUCCUACUAUUCATT against NEGR1 it was 0.194 (inactive); in that of AGAGCAUUGGGUACACCAATT against COL6A2, 0.0119 (inactive). In the case of CAGAUUUGGUAAAAGAGUATT against VPS26A, the median seed-adjusted z-score was -1.55 (active). Take GAGCUUGUAUAUGAAGCUATT against PDCD4: the median seed-adjusted z-score is -0.0842 (inactive). In the case of GGGAAAGCUGGACUACUAATT against PIK3CB it was 0.0911 (inactive); in that of CGACUUCUCAGAAGGCAGATT against GATA4, -0.24 (inactive). For CUUGGAUGAUGGCAAGACATT against TCEB2, the median seed-adjusted z-score is 1.28 (active). Then GCAUGAGGUUCACCACCAATT against FIBCD1, with -0.0249 (inactive); and CGAGUGCACUGCUGCCUAUTT against 5-Sep, with -0.0749 (inactive). Then GCAUCACCAUUGCUUGGAATT against STAT5B, with 0 (inactive); and GGAGAAAGAAUGACGAGAATT against TGFBR2, with 0.8 (inactive). In the case of AUGCUGAUCAGGAAAAGUATT against TEX13A it was -1.22 (active); in that of GGAUGACAUUAGCAGGUAUTT against ERCC6, 0.0421 (inactive); in that of GGACUGCACUACUCCAUGATT against ADAMTS2, -0.338 (inactive). Regarding GAGAUAGACUUGCUGAGCATT against TRIP6, the median seed-adjusted z-score is 1.03 (active). Then CUAAGAGACUAAAUGCAAATT against SUCLG2, with -0.619 (inactive).

GGAACUAGAUGUCAUGUAUTT against VILL: the median seed-adjusted z-score is 0.518 (inactive).

As for ACAACUUCGUUUUCGGUCATT against TUBB2C, the median seed-adjusted z-score is 0 (inactive).

With GAGUUCUACUUGUCCAAUUTT against ZDHHC20, the median seed-adjusted z-score is -0.936 (inactive). Consider CAGUGGACUUCCAACCCAATT against SF3A1, for which the median seed-adjusted z-score was -1.09 (active).

Take CACCAGAUCUACCAGUUCATT against ADM: the median seed-adjusted z-score was 0.65 (inactive). As to CCACGUAACUAUCAUAAGATT against TLL1, the median seed-adjusted z-score is 0.396 (inactive). Then UGCUGACUUUUAACCCACATT against CDK4, with 0.346 (inactive); and GGACCUACGUUGCAGUUCATT against SUZ12, with -1.65 (active); and GACAGACUGUGCAUAUGUATT against GPR15, with 0.101 (inactive). In the case of GAGUAUGCCGUGAAGAUCATT against RPS6KA2 it was 0.139 (inactive). In the case of ACAACUUCCUGGUCGCUGATT against GPR62 it was 0.0306 (inactive); in that of GCACGAAUUUCAGCACCAATT against HOXD1, 0.144 (inactive). Consider CUUAAUUCUUGGUCUAUGATT against SP6, for which the median seed-adjusted z-score is -0.176 (inactive).

On to GGACUGGGAUGAUACACCUTT against SBF2, for which the median seed-adjusted z-score is 0.569 (inactive).

As to GCCCUAAACCUGCCGGAAATT against EVX1, the median seed-adjusted z-score is 1 (active). Regarding UCAGCUCCAUUAAUAGAAUTT against PAX8, the median seed-adjusted z-score was 0 (inactive). Then GAGUUAAGGAGGUAGAUGATT against SNX5, with -0.141 (inactive). In the case of GUAUCAUGCCCAUCUGAAATT against ZMAT4 it was -0.0468 (inactive); in that of AGCCCUCUUCUGACACUAATT against SERPINH1, 0.186 (inactive). Then CAGAUGACUUCAGAACCAATT against KRT33B, with 0.04 (inactive).
